# Reference: PubChem BioAssay (EPA / NIEHS)
# Inconclusive results are not listed. Calls of active or inactive are those of the source. How the source made its calls: active means hit-call score of the fitted dose curve at least 0.9, where 1 is the maximum; inconclusive means response in the unintended direction; inactive means score below 0.9.
# Assays:
# [1] = target: Luciferin 4-monooxygenase (Photinus pyralis) (UniProt P08659); experiment: CCTE_Simmons_QuantiLum_inhib_2: CCTE's Firefly Luciferase Inhibition Assay, Simmons Lab (AID 2283767);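 on AC50: potency for inhibitors that lower luciferase luminescence relative to DMSO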
# In short: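 Recombinant firefly luciferase (5 ng/well, 200 mM potassium phosphate with 1 mg/ml BSA) was exposed to 8 concentrations from 5 nM to 87.5 uM (final, 0.5% DMSO) for 30 min at 37C in the dark. Loss of luminescence versus DMSO was read after injecting D-luciferin/ATP-analogue reagent.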
# [2] = ArunA_CellTiter_hNP: Viability Assessment in the ArunA Biomedical's Oris Neural Crest (hNC) Cell Migration Assay (AID 2283753)
# In short: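 H9-derived hNP1 neuroprogenitors, 60,000/well on Matrigel, cultured 16 h, then 72 h chemical exposure in test medium. Cell titer via CellTiter Aqueous One; positive-direction fit vs DMSO.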
# [3] = ArunA_Migration_hNP: ArunA Biomedical's Oris Neuroprogenitor (hNP) Cell Migration Assay (AID 2283754)
# In short: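 Human H9-derived hNP1 neuroprogenitors on Matrigel with LIF/bFGF, plated around seeding stoppers for 16 h at 37C; stoppers removed at start of 72 h chemical exposure. Calcein-AM staining, fluorescence 494/517 nm in detection zone; loss-of-signal vs DMSO; cytochalasin D control.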
# [4] = ArunA_Migration_hNC: ArunA Biomedical's Oris Neural Crest (hNC) Cell Migration Assay (AID 2283755)
# Description: ArunA_Migration_hNC is a cell-based, single-readout assay that uses human H9-derived embryonic neural crest stem cells (hNC). Measurements were taken 72 hours after chemical dosing in a 96-well plate.ArunA_Migration_hNC is an assay component measured from the ArunA_Migration_hNC assay. It is designed to make measurements of cell migration, a form of distribution reporter, as detected with fluorescence intensity signals by HCS Fluorescent Imaging technology. Data from the assay component ArunA_Migration_hNC was analyzed at the endpoint, ArunA_Migration_hNC, in the positive analysis fitting direction relative to DMSO as the negative control and baseline of activity. Using a type of distribution reporter, loss-of-signal activity can be used to understand the cell migration. To generalize the intended target to other relatable targets, this assay endpoint is annotated to the neurodevelopment intended target family, where the subfamily is migration.
# To assess the hNP and hNC migration and cell titer endpoints, 60,000 cells per well were plated onto Matrigel in basal growth medium with LIF and bFGF in a 96-well plate format. Plates were incubated for 16 h at 37C followed by a 72 h exposure to chemical in the test medium. For the migration endpoints, cells were seeded and incubated in presence of 'seeding stoppers' to prevent cell migration and growth into the detection zone. At the beginning of chemical exposure, stoppers were removed, and growth medium was replaced with test medium. In the case of the stopper control wells, stoppers remained in place following replacement of growth medium with test medium. […] Cell viability in the detection zone was quantitated using a Flexstation3 microplate reader (ex494 nm/em 517 nm). Corresponding cell titer endpoints were assessed for the hNP and hNC cells using the Promega CellTiter Aqueous One Solution Cell Proliferation Assay (Cat no. G3581; CellTiter 96). Finally, to gain insight into the mechanisms by which cells migrate into the detection zone, Ki-67 expression was quantified for 10 additional chemicals in the hNP and hNC systems. […]
# [5] = ArunA_NOG_NucleusCount: ArunA Biomedical's Neurite Outgrowth (NOG) Assay for Nucleus Count (AID 2283756)
# In short: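 Human H9-derived differentiated neurons were exposed for 48 h right after seeding. Hoechst-stained nuclei gated by size and intensity were counted by automated high-content imaging as viable neurons. Loss of signal vs DMSO.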
# [6] = ArunA_NOG_NeuriteLength: ArunA Biomedical's Neurite Outgrowth (NOG) Assay for Neurite Length (AID 2283757)
# In short: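 Differentiated human H9-derived neurons were exposed for 48 h from seeding, then stained with Hoechst and βIII-tubulin. Automated high-content imaging gave total neurite length per valid neuron, counting processes >10 um. Loss of signal was scored versus DMSO.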
# [7] = ArunA_NOG_NeuritesPerNeuron: ArunA Biomedical's Neurite Outgrowth (NOG) Assay for Neurites Per Neuron (AID 2283758)
# In short: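 Differentiated human H9-derived neurons exposed to chemicals for 48 h from seeding, then stained with Hoechst and βIII-tubulin/DyLight 488. Automated imaging counted neurites (processes >10 um) per valid neuron; loss of signal versus DMSO scored.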
# [8] = ArunA_NOG_BranchPointsPerNeurite: ArunA Biomedical's Neurite Outgrowth (NOG) Assay for Branch Points Per Neurite (AID 2283759)
# In short: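 Automated image analysis traced neurites (processes >10 um) from valid cell bodies after Hoechst and βIII-tubulin staining. hNN cells from H9 embryonic stem cells, 48 h exposure. Fitted bidirectionally against DMSO.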
# [9] = test system: chicken Androgen Receptor (AR), gene 422165; experiment: ATG_chAR_XSP1: Attagene TRANS-FACTORIAL Multi-Species (XSP1) HepG2 Assay for chicken Androgen Receptor (AR) (AID 2283768)
# Description: ATG_XSP1_multi-species_TRANS is a cell-based, multiplexed assay created by modifying the existing Attagene TRANS-FACTORIAL system to include a panel of nuclear receptors from some or all the following species: human (Homo sapiens), mouse (Mus musculus), frog (Xenopus laevis), zebrafish (Danio rerio), chicken (Gallus gallus), and turtle (Chrysemys picta). The ECOTOX-FACTORIAL format uses HepG2, a human liver cell line, with measurements taken at 24 hours after chemical dosing in a 24-well plate. Xsp1 included 3 nM 6-alpha-fluorotestosterone to partially stimulate the androgen receptor.ATG_chAR_XSP1 is one of 29 assay components measured or calculated from the ATG_XSP1_multi-species_TRANS assay. It is designed to make measurements of mRNA induction, a form of inducible reporter, as detected with fluorescence intensity signals by Reverse transcription polymerase chain reaction (RT-PCR) and Capillary electrophoresis technology.The assay endpoint ATG_chAR_XSP1 was analyzed in the positive analysis fitting direction relative to DMSO as the negative control and baseline of activity. […] Furthermore, this assay endpoint can be referred to as a primary readout, because this assay has produced multiple assay endpoints where this one serves a reporter gene function. […]
# [10] = test system: zebrafish Androgen Receptor (AR), gene 100005148; experiment: ATG_zfAR_XSP1: Attagene TRANS-FACTORIAL Multi-Species (XSP1) HepG2 Assay for zebrafish Androgen Receptor (AR) (AID 2283771)
# In short: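 HepG2 cells were transiently transfected with a zebrafish AR-GAL4 reporter system and partially stimulated with 3 nM 6-alpha-fluorotestosterone. Reporter mRNA was measured after 24 h dosing by RT-PCR with capillary electrophoresis, and gain-of-signal was fitted relative to DMSO.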
# Sequence of Luciferin 4-monooxygenase (Photinus pyralis) (P08659 whole entry, looked up): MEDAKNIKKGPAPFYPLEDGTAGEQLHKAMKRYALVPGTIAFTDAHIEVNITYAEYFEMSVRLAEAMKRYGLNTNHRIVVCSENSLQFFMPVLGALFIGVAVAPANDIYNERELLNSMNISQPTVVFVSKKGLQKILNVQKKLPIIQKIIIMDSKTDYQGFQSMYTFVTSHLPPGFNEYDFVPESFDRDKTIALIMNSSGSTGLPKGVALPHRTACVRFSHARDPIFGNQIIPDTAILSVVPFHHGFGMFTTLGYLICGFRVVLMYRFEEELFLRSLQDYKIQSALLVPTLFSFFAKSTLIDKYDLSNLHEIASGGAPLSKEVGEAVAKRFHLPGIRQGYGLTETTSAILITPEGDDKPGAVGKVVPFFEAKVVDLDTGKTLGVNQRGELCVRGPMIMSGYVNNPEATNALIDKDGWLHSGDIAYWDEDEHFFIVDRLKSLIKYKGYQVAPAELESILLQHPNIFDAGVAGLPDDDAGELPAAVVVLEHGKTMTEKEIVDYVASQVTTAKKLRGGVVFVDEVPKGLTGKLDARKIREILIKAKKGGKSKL
smiles,measurement,setting,value
Nc1ccc2ccccc2c1,AC50,[1],53.8 µM (active)
Cc1cccc(N)c1,outcome,[1],inactive
CCCCC(CC)COP(=O)(Oc1ccccc1)Oc1ccccc1 (stereo not drawn),outcome,[2],inactive
same,outcome,[3],inactive
same,outcome,[4],inactive
same,outcome,[5],inactive
Nc1cc2c3c(c1)C(c1ccccc1)=N[C@@H](NC(=O)c1cccnc1)C(=O)N3CC2,outcome,[1],inactive
CCOP(=S)(OCC)SCSCC,outcome,[1],inactive
O=C(O)C1C(C(=O)O)C2(Cl)C(Cl)=C(Cl)C1(Cl)C2(Cl)Cl (stereo not drawn),outcome,[3],inactive
same,outcome,[4],inactive
same,outcome,[6],inactive
same,outcome,[7],inactive
same,outcome,[8],inactive
O=c1ssc(Cl)c1Cl,AC50,[1],18 µM (active)
O=S1(=O)OCC2C(CO1)C1(Cl)C(Cl)=C(Cl)C2(Cl)C1(Cl)Cl (stereo not drawn),AC50,[1],31.9 µM (active)
CCCCCCCc1ccc(O)cc1,AC50,[1],43.6 µM (active)
CCC1(c2ccccc2)C(=O)N=C(O)NC1=O (stereo not drawn),outcome,[1],inactive
CCC(C)(C)c1ccc(O)cc1,outcome,[1],inactive
[N-]=[N+]=[N-],outcome,[1],inactive
c1ccc(OP(Oc2ccccc2)Oc2ccccc2)cc1,outcome,[1],inactive
c1ccc2c(c1)Nc1ccccc1S2,outcome,[1],inactive
CCCCN(CC)C(=O)SCCC,outcome,[1],inactive
CC(C)(C)c1ccc(O)cc1,outcome,[1],inactive
Cc1ccc(N)cc1N,outcome,[3],inactive
same,AC50,[4],55.6 µM (active)
same,outcome,[5],inactive
same,outcome,[7],inactive
same,outcome,[8],inactive
same,AC50,[1],21.6 µM (active)
CCOP(=S)(Oc1ccc([N+](=O)[O-])cc1)c1ccccc1 (stereo not drawn),outcome,[1],inactive
O=P(Oc1ccccc1)(Oc1ccccc1)Oc1ccccc1,outcome,[2],inactive
same,outcome,[3],inactive
same,outcome,[5],inactive
same,outcome,[9],inactive
same,outcome,[10],inactive
CCCCc1ccc(O)cc1,outcome,[1],inactive
Nc1ccc(Cl)cc1,outcome,[1],inactive
O=S(=O)(c1ccc(O)cc1)c1ccc(O)cc1,outcome,[1],inactive
